Data reported in PubChem BioAssay.

How the values were obtained:
[1] = system: Human papillomavirus type 1a protein E7 (residues 44-93); assay: HPV1a E7 fragment binders on microarrays, primary screen, biochemical, small-molecule microarray, residues 44-93, 635 nm fluorescence (AID 1108); conditions: small-molecule microarray binding, fluorescence 635 nm; higher = more signal;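 note: E7 fragment applied at 1 µg/mL in TBST for 1 h at 4 C; score combines spot fluorescence with its signal to noise ratio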
[2] = modulators of HCV replicon luciferase signal, primary screen, HCV replication inhibitor project, Huh7 cells, luciferase reporter (AID 1109); conditions: 48 h, higher = more signal;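 note: huh7 hepatoma cells harbouring a luciferase neomycin HCV replicon reporter; luciferase luminescence as measure of HCV replicon replication; test concentration not given here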
[3] = biological target: Left-right determination factor 2 (Homo sapiens) (UniProt O00292); assay: LEFTY2 binders on small-molecule microarrays, primary screen, biochemical, small-molecule microarray, 635 nm fluorescence scan (AID 1110); conditions: LEFTY2 binding, higher = more signal
[4] = biological target: Calmodulin-1 (Homo sapiens) (UniProt P0DP23); assay: CALM1 binders on microarrays, EGTA buffer, profiling panel, biochemical, small-molecule microarray, Cy5-labelled CALM1 (AID 1111); conditions: Cy5-CALM1 binding fluorescence, higher = more signal;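 note: labelled calmodulin applied in Tris saline Tween buffer holding calcium plus EGTA and DTT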
[5] = biological target: Calmodulin-1 (Homo sapiens) (UniProt P0DP23); assay: calcium-bound CALM1 binders on microarrays, profiling panel, artefact control for SMM control-protein annotation, biochemical, small-molecule microarray, Cy5-labelled CALM1, plus calcium (AID 1112); conditions: Cy5-CALM1 binding fluorescence, higher = more signal;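 note: score merges spot fluorescence with signal to noise from triplicate slides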
[6] = small-molecule microarray binders of probe aWnt5a, primary screen, biochemical, biotinylated probe, 635/667 nm fluorescence (AID 1113); conditions: higher = more signal;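 note: score merges 667 nm fluorescence intensity with signal-to-noise per printed feature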
[7] = small-molecule microarray binders of probe aShh, primary screen, biochemical, biotinylated probe, 635/667 nm fluorescence (AID 1114); conditions: higher = more signal;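 note: probe is biotin-labelled aShh protein from a stem cell growth factor screen; measures binding of labelled protein to compounds printed on the slide; score merges feature fluorescence at 667 nm with signal-to-noise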
[8] = small-molecule microarray binders of probe aNog, primary screen, biochemical, biotinylated probe, 635/667 nm fluorescence (AID 1115); conditions: higher = more signal;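 note: probe is biotinylated aNog protein used at 0.15 µg/mL for 1 h at 4 C; z-score combines 667 nm fluorescence of each spot with its signal to noise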
[9] = biological target: Torsin-1A-interacting protein 1 (Homo sapiens) (UniProt Q5JTV8); assay: LAP1 binders from COS7 cell lysate, primary screen, small-molecule microarray, 635/667 nm fluorescence (AID 1116); conditions: COS7-hLAP1 lysate binding, 635 nm fluorescence, higher = more signal
[10] = biological target: Alpha-bungarotoxin (Bungarus multicinctus) (UniProt P60615); assay: alpha-bungarotoxin binders on microarray, profiling panel, artefact control for SMM control protein annotation, biochemical, small-molecule microarray, Alexa647 label, 635/667 nm fluorescence (AID 1117); conditions: alpha-BTX-A647 binding fluorescence, higher = more signal
Sequence of Alpha-bungarotoxin (Bungarus multicinctus) (P60615 whole entry, looked up): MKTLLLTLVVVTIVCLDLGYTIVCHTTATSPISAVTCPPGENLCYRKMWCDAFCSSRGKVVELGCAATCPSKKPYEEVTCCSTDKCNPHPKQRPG

Sequence of Left-right determination factor 2 (Homo sapiens) (O00292 whole entry, looked up): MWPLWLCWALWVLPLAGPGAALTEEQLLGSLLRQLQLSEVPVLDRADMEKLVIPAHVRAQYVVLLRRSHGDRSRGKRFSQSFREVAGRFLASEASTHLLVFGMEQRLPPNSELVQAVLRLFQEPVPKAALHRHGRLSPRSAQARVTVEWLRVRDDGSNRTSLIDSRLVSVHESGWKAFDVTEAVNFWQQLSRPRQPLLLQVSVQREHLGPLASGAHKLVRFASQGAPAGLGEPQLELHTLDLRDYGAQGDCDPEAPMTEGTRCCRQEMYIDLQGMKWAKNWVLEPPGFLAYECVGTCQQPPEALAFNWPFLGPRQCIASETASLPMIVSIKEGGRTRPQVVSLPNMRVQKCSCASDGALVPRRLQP
Sequence of Torsin-1A-interacting protein 1 (Homo sapiens) (Q5JTV8 whole entry, looked up): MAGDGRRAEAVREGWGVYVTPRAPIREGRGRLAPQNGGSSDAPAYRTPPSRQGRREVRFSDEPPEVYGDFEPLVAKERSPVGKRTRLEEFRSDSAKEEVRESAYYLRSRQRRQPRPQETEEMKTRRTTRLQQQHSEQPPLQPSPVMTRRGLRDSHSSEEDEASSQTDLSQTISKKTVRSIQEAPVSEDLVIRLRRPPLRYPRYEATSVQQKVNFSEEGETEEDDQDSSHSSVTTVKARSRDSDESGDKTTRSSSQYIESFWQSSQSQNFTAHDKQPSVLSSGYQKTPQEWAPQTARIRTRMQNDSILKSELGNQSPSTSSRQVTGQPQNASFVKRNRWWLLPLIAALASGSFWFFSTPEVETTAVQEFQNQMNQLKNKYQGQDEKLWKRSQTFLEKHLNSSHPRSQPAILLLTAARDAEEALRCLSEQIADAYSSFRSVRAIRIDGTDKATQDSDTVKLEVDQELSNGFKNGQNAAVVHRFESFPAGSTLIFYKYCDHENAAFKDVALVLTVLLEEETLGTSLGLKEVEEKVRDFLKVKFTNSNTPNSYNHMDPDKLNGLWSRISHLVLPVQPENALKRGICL

SMILES	composite z-score [1]	z-score [2]	composite z-score [3]	composite z-score [4]	composite z-score [5]	composite z-score [6]	composite z-score [7]	composite z-score [8]	composite z-score [9]	composite z-score [10]
C=CCN1C(=O)[C@@]2(O[C@@H](CCn3cc([C@H](O)c4ccccc4)nn3)[C@H]([Si](C)(C)c3ccc(OC)cc3)[C@H]2C)c2ccccc21	0.733	-3.04	0.245	0.134	-0.506	0.0973	-0.0769	0.0308	0.676	1.21
COCC(=C=CC[C@H](O)c1cccc(OCCO)c1)C[C@H](O)c1ccccn1	0.0462	-0.0093	-0.0587	-0.319	-0.621	0.0151	0.0952	0.167	1.68	1.26
CC(C)(C)OC(=O)CC[C@@]1(C(=O)O)N=C(c2ccc(OCCCO)cc2)O[C@@H]1c1ccccc1	1.16	0.344	-0.499	0.357	0.145	0.0799	0.0611	0.955	0.117	1.54
C#CCNC(=O)[C@H](Cc1ccccc1)NC(=O)[C@@H](N=[N+]=[N-])C(C)C	0.902	0.965	0.69	0.222	-0.217	-0.117	-0.262	0.221	0.455	0.96
COCCCNC(=O)[C@]1(CCC(=O)OC(C)(C)C)N=C(c2ccc(OCCCO)cc2)O[C@@H]1c1ccccc1	1.49	-0.151	-0.737	1.59	1	-0.0203	-0.0248	-0.0076	1.49	1.6
O=C1C[C@@](C(=O)NCC(F)(F)F)(c2ccc([N+](=O)[O-])cc2)[C@@H](c2ccc(CO)cc2)N1C1CCCCC1	1.04	-1.4	0.301	0.769	-0.088	-0.006	0.0898	0.0807	1.9	1.8
O=C1O[C@@H](c2ccccc2)[C@@H](c2ccccc2)N2[C@@H](c3ccc(O)cc3)[C@]3(C(=O)Nc4ccc(C#CCCO)cc43)[C@@H](C(=O)NC[C@H](O)c3ccccc3)[C@H]12	0.334	0.0035	-1.87	-0.282	0.374	-0.243	0.057	1.4	-0.138	-0.588
CC[C@@H]1[C@H]2C3C(=O)N(CC)C(=O)C3CC(=O)[C@H]2[C@H](c2ccc(C)cc2)N1S(=O)(=O)c1ccc(C)cc1 (stereo not given in full)	1.4	-2.17	0.174	1.01	0.715	-0.124	-0.0035	-0.115	-0.154	0.484
CCOc1cc(C(O)C2C=CC3C(=O)N(C4CCCCC4)C(=O)C3N2Nc2ccc(OC)cc2)ccc1O (stereo not given)	1.41	-0.352	0.208	1.13	0.505	0.0182	0.06	0.796	0.327	1.64
C=CC1c2cc(O)c(OC)cc2CCN1Cc1sc2ccccc2c1Cl (stereo not given)	1.38	-1.78	0.0792	0.248	0.237	-0.107	0.0796	-0.0132	0.47	1.47
C=C(CCCC)/C(=C/C[C@@H](OC(=O)c1ccncc1)c1cccc(OCCO)c1)c1cnc2ccccc2c1	1.3	-1.96	0.742	0.185	-0.472	0.0037	-0.0035	-0.103	1.49	2.58
C=C(COC)/C(=C/C[C@@H](OC(=O)c1ccncc1)c1ccc(CO)o1)c1cnc2ccccc2c1	1.42	-0.632	1.03	0.274	-0.851	0.0037	0.365	0.557	1.83	2.65
O=C1O[C@@H](c2ccccc2)[C@@H](c2ccccc2)N2[C@@H](c3ccc(O)cc3)[C@]3(C(=O)Nc4ccccc43)[C@@H](C(=O)Nc3nc4ccccc4s3)[C@H]12	1.36	-2.35	0.0034	1.28	-0.596	0.0495	0.0815	-0.179	0.0579	1.32
CCCCC(=C=CC[C@@H](O)c1ccc(OCCO)cc1)C[C@@H](O)COCc1ccccc1	-0.548	-1.45	0.141	-0.686	-0.244	0.0044	0.0796	-0.213	1.89	-0.324
CC(C)CNC(=O)[C@@H]1c2ccccc2C(=O)N(Cc2cc(F)cc(C(F)(F)F)c2)[C@H]1c1ccc(CO)cc1	-0.0365	-0.604	-0.0784	0.0981	-0.025	-0.0459	0.0639	-0.579	0.662	-0.694
C=C(C(=O)CC[C@H](OC(=O)c1cccnc1)c1cccc(OCCO)c1)C(C)C	0.074	-3.63	-0.507	-1.21	-1.58	-0.124	0.0952	0.151	0.307	-0.0234
COC1(C)CN(Cc2ccccc2Br)[C@H](/C=C/c2ccccc2)[C@H](Cc2ccccc2)O1 (stereo not given in full)	-0.579	-1.58	-0.137	-0.0755	-0.412	-0.176	-0.291	-0.169	-0.631	-0.0462

SMILES	composite z-score [1]	z-score [2]	composite z-score [3]	composite z-score [4]	composite z-score [5]	composite z-score [6]	composite z-score [7]	composite z-score [8]	composite z-score [9]	composite z-score [10]
CO[C@H]1O[C@H](CO)[C@@H](OC(=O)Nc2ccccc2-c2ccccc2)[C@H](OC(=O)Nc2ccc3c(c2)OCO3)[C@@H]1OC(=O)Nc1ccc2c(c1)OCO2	1.49	-0.841	0.0086	1.24	-0.499	0.0244	0.232	1.21	0.541	1.01
COc1cc(CO)cc(I)c1O[C@H]1C=C(C(=O)NCCO)C[C@@H](NCc2ccccc2F)[C@@H]1O	0.509	-2.62	0.365	-0.154	-0.327	-0.264	-0.138	-0.103	1.4	0.109
C[C@H]1C2=C3C(CC[C@H]4C(OCc5ccc(F)cc5C(F)(F)F)OC[C@](C)([C@@H]34)N(C(=O)OC(C)(C)C)C2)C(CO)C1CO (stereo not given in full)	1.34	-2.81	-0.593	2.4	0.861	0.114	0.255	-0.697	0.222	0.671
CCOC(=O)C[C@H]1[C@H](OC(=O)c2ccc(-c3ccccc3)cc2)[C@@H](NC(=O)C2CCCCC2)c2cc(OCCCO)ccc2N1C(=O)c1ccccc1	0.959	-1.84	0.365	0.413	-0.0071	-0.0822	-0.123	-0.232	-0.241	0.0785
C=CCN1Cc2ccccc2C[C@@]2(N=C(c3ccc(OCCCO)cc3)O[C@H]2c2ccccc2)C1=O	1.46	-3.08	0.473	2.97	-0.398	0.0873	0.19	-0.179	1.2	1.15
O=C1NC(=O)C2C1C=CC(C(O)c1ccc3c(c1)OCO3)N2Nc1ccccn1 (stereo not given)	-0.945	0.0264	0.324	0.151	-0.197	-0.0524	-0.0769	0.677	0.493	0.498
COc1ccc([Si](C)(C)[C@H]2[C@H](CCn3cc([C@H](O)c4ccccc4)nn3)O[C@@]3(C(=O)N(Cc4cccc(N5C(=O)c6cccc7cccc5c67)c4)c4ccccc43)[C@@H]2C)cc1	-0.56	-2.67	-0.823	0.419	1.13	-0.175	-0.2	0.206	-0.0061	-1.02
COc1cc2c(cc1O)C(C)N(Cc1cc3c(cc1Br)OCO3)CC2 (stereo not given)	-1.15	-0.0195	-0.407	0.0966	0.201	-0.0944	-0.338	-0.252	0.208	-0.0712
CC(C)(C)OC(=O)CC[C@]1(C(=O)O)N=C(c2ccc(OCCCO)cc2)O[C@H]1c1ccccc1	0.138	-0.733	-0.369	0.76	1.05	-0.096	-0.0769	-0.172	0.0522	0.574
C=CCNC(=O)[C@@H]1[C@H]2C(=O)O[C@H](c3ccccc3)[C@H](c3ccccc3)N2[C@H](c2ccc(OCCO)cc2)[C@@]12C(=O)N(C(=O)OCCOC)c1ccc(C#CC3=CCCCC3)cc12	1.34	-1.68	0.509	1.66	0.283	-0.0051	0.13	-0.375	0.642	0.84
COc1ccc(NC(=O)O[C@H]2[C@H](OC(=O)Nc3ccc4c(c3)OCO4)[C@@H](OC(=O)Nc3ccc4c(c3)OCO4)[C@@H](OC)O[C@@H]2CO)cc1	1.38	-0.802	0.0093	1.88	-0.56	-0.0478	0.365	0.966	1.29	0.663
C=CCOC(=O)[C@H]1[C@@H]2C(=O)O[C@@H](c3ccccc3)[C@@H](c3ccccc3)N2[C@@H](c2ccc(OCCOC(=O)[C@H]3C[C@H]4C(=O)N[C@@H](CCCC[N+](C)(C)C)C(=O)N4[C@H]3c3cccc(OCCO)c3)cc2)[C@]12C(=O)Nc1ccc(I)cc12	0.62	-1.38	0.73	0.727	0.119	-0.0721	-0.138	0.0051	0.62	0.113
O=C1NC(=O)C2C1C=CC(C(O)c1c(F)cccc1Cl)N2Nc1ccccn1 (stereo not given)	-0.465	-0.469	0.5	-1.19	-0.625	0.0108	-0.0274	-0.207	0.505	-0.358
C=CCC(OC(C)=O)[C@@H]1[C@@H](N(Cc2ccc(-c3ccccc3)cc2)C(=O)c2cccc3ccccc23)c2cc(OCCCO)ccc2N1C(=O)Cc1ccc2ccccc2c1 (stereo not given in full)	-0.106	-0.374	-0.304	-0.29	0.842	-0.108	-0.243	-0.225	0.0247	0.528
CC(C)N1CC=CC23O[C@@H]4C=CCOC(=O)[C@@H]4[C@H]2C(=O)N(C(C)CO)[C@@H]3C1=O (stereo not given in full)	-0.913	0.187	-1.76	-0.0212	-0.123	-0.196	0.0278	0.141	-0.606	-0.127
CC(C)CCC[C@@H](C)[C@H]1CC[C@@]2(C)C3=C(CC[C@]12C)[C@@]1(C)CC[C@H](OC(=O)c2ccc(Br)cc2)C(C)(C)C1CC3 (stereo not given in full)	-0.298	0.132	0.711	0.132	-0.442	-0.157	-0.0977	-0.18	0.162	0.204
CCOC(=O)C[C@H]1[C@H](OC(=O)c2ccc(-c3ccccc3)cc2)[C@@H](NC(=O)c2ccc3ccccc3n2)c2cc(OCCCO)ccc2N1C(=O)c1ccccc1	1.33	-1.1	0.479	0.992	0.389	-0.0606	-0.0904	-0.302	0.574	0.452
